{"source": "PubChem BioAssay (NCATS)", "note": "Results filed as inconclusive are left out. Unmarked numbers belong to inactive results. Active and inactive are the calls of the source. The call rests on the fitted dose curve; in most records, active means well fitted inhibition curve with a large enough effect; inconclusive means small, poorly fitted or top-dose-only effect; inactive means flat fitted curve, though single readings scatter. On the % scale 0 is the no-effect control and ±100 the full control effect.", "data": [{"tested_on": "CRL-7250", "assay": "Cytotoxic Profiling of Annotated Libraries Using Quantitative High-Throughput Screening (AID 1296008); further: nearly all actives have a fitted effect of over 60% in size", "settings": "Five cell lines viability, CellTiter-Glo ATP luminescence, 48-72 h; max response: stronger effect = lower value", "method_in_brief": "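Cells exposed to compounds for 48 or 72 hr at 37 degrees Celsius. Viability read as ATP-coupled luminescence with CellTiter-Glo after 10 min at room temperature.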", "units": {"max response": "%"}, "values": [{"smiles": "CC(CC(C#N)(c1ccccc1)C(C)C)N(C)C", "note": "(configuration not stated)", "max response": -3.29}, {"smiles": "COCCc1ccccn1", "max response": -7.75}, {"smiles": "CC(C(=O)O)c1ccc(/C=C2\\CCCCC2=O)cc1", "note": "(configuration not stated)", "max response": 1.18}, {"smiles": "COC(=O)c1cc(S(N)(=O)=O)ccc1OC", "max response": -27.4}, {"smiles": "O=C(O)c1ccc(OCCN2CCCCC2)cc1", "max response": 4.52}, {"smiles": "O=C1CCCc2c(O)cccc21", "max response": -3.71}, {"smiles": "O=C(O)c1ccccc1S", "max response": -0.928}, {"smiles": "Cc1ccc(/C=N/n2c(-c3ccccc3)csc2=S)cc1", "max response": -8.42}, {"smiles": "O=C(O)Cn1cnnn1", "max response": -0.376}, {"smiles": "CN(C(=O)C(Cl)Cl)c1ccc(OC(=O)c2ccco2)cc1", "max response": 4.42}, {"smiles": "CC(=O)O[C@@H]1CC2C3CCc4cc(OC(=O)c5ccccc5)ccc4C3CCC2(C)[C@H]1OC(C)=O", "note": "(some centres not stated)", "max response": -8.96}, {"smiles": "C[C@@H]1CCC[C@H](C)N1CCCC(O)(c1ccccc1)c1ccccn1", "note": "(some centres not stated)", "max response": 3.63}, {"smiles": "CC(C)C(C)(C)C(C)(C)C(C)(C)S", "max response": -4.15}, {"smiles": "Cc1cc(CCCOc2c(C)cc(-c3noc(C(F)(F)F)n3)cc2C)on1", "outcome": "inactive"}, {"smiles": "CCOC(=O)c1ccc(OCCN2C[C@H](O)[C@@H](O)[C@H](O)[C@H]2CO)cc1", "max response": -7.54}, {"smiles": "CO[C@]1(NC(=O)CSC(F)F)C(=O)N2C(C(=O)O)=C(CSc3nnnn3CCO)CO[C@H]21", "max response": -1.31}, {"smiles": "O=C(COCCOCCOCC(=O)Nc1c(I)cc(I)c(C(=O)O)c1I)Nc1c(I)cc(I)c(C(=O)O)c1I", "outcome": "inactive"}, {"smiles": "CCc1cc2cc(OC)c(OC)cc2c(Cc2ccccc2)n1", "outcome": "inactive"}, {"smiles": "O=c1[nH]c(=O)n([C@H]2O[C@H](CO)[C@@H](O)[C@@H]2O)cc1/C=C\\Br", "max response": -8.24}, {"smiles": "O=C1NC(=O)/C(=C/c2ccc3c(c2)OC(F)(F)O3)S1", "max response": 4.23}, {"smiles": "CC(=O)N(c1onc(C)c1C)S(=O)(=O)c1ccc(N)cc1", "max response": -16.4}, {"smiles": "O=C1CC2(CCCC2)CC(=O)N1", "max response": -7.34}, {"smiles": "CCCC(=O)OCOC(=O)C1=C(C)NC(C)=C(C(=O)OC)C1c1cccc(Cl)c1Cl", "note": "(configuration not stated)", "max response": 4.76}, {"smiles": "CCN(CC)CC(=O)Nc1c(C)cccc1C(=O)OC", "max response": 1.74}, {"smiles": "CCN1CCN(c2cc(-c3ccc(F)cc3)c3c(n2)CCCCCC3)CC1", "max response": 3.32}, {"smiles": "CC(C)(C)CC(=O)OCC(=O)[C@@]1(O)CC[C@H]2[C@@H]3CCC4=CC(=O)C=C[C@]4(C)[C@H]3[C@@H](O)C[C@@]21C", "max response": -1.84}, {"smiles": "COc1ccc2c(c1)c(CC(=O)OC/C=C(\\C)CC/C=C(\\C)CCC=C(C)C)c(C)n2C(=O)c1ccc(Cl)cc1", "outcome": "inactive"}, {"smiles": "CCCCCOc1ccccc1/C(=C\\SC)n1ccnc1", "max response": -4.59}, {"smiles": "COc1cc2nc(Cl)nc(N)c2cc1OC", "outcome": "inactive"}, {"smiles": "CO[C@@]1(NC(=O)CSC[C@@H](N)C(=O)O)C(=O)N2C(C(=O)O)=C(CSc3nnnn3C)CS[C@@H]21", "max response": 1.25}, {"smiles": "OC[C@]1(O)OC[C@@H](O)[C@H](O)[C@@H]1O", "max response": -7.2}, {"smiles": "CC(C)N(CCC(=O)c1ccc2ccccc2c1)Cc1ccccc1", "max response": -24.3}, {"smiles": "C1=CC2C3C=CC(C3)C2C1", "note": "(configuration not stated)", "outcome": "inactive"}, {"smiles": "O=C1c2ccccc2CCc2ccccc21", "max response": 2.21}, {"smiles": "Brc1ccc([C@H]2CN3CCSC3=N2)cc1", "max response": -3.15}, {"smiles": "Nc1ccc(C(=O)N2CC3CC(CN(Cc4ccccc4)C3)C2)cc1", "max response": -9.41}, {"smiles": "CN(C)c1cc2c(Nc3ccc4c(cnn4Cc4ccccc4)c3)ncnc2cn1", "max response": -15}]}]}
